This is a sample that favours compounds with a hit; in the whole collection about 7.4% have one here.
ELG1 genotox – genotoxicity induction in ELG1-luciferase HEK293T cells | HEK293T ELG1-luciferase reporter, luminescence, 16 h | 330,000 tested, 1.3% active | Potency, µM (titrated, usually from 46 µM), usual class: activators; further: nearly all actives have a fitted effect of over 60% in size
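DMSO vehicle served as control against compound-treated ELG1-luciferase HEK293T cells; exposure lasted 16 hr at 37 °C and 5% CO2, followed by ONE-Glo luminescence detection after 30 min.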
SMN2 splice enh – SMN2 splice variant enhancement; AID 1458; HEK293 SMN2-luciferase splicing reporter, luminescence, 30-36 h; 210,000 tested, 2.8% active; Potency, µM (doses to about 46.1 µM), hits mostly activators; further: nearly all actives have a fitted effect of over 55% in size
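HEK293 cells carry an SMN2 minigene-luciferase reporter in which exon 7 inclusion puts luciferase in frame. Cells were seeded at 2000 cells/well, attached for 10-12 hours, then exposed to compounds for 30-36 hours at 37C before ONE-Glo luminescence.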
NPC1 promoter act – NPC1 promoter activation | 320,000 tested, 2.4% active | Huh7 NPC1 promoter luciferase reporter, 24 h | Potency, µM (top dose mostly 9.22 µM), most hits filed as activators; further: nearly all actives have a fitted effect of over 60% in size
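Huh7 reporter cells (NPC1 promoter driving luciferase) are dosed with compound for 24 h at 37 °C, 5% CO2; luciferase detection reagent is then added and luminescence measured after 10 min at ambient temperature.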
Rab9 promoter act – activators of Rab9 promoter. Huh7 Rab9 promoter-luciferase reporter, luminescence, 24 h. Potency, µM (series often up to 9.22 µM), hits mostly activators. 320,000 tested, 2.8% active. AID 485297; further: nearly all actives have a fitted effect of over 60% in size
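Cell-based reporter: Huh7 stable for Rab9 promoter-driven luciferase, plated in reduced-serum medium with 10% FBS at 1500 cells/well, compound-treated 24 h at 37 °C, luminescence read after 10 min reagent.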
FLuc modulator – inhibits or activates purified firefly luciferase, miR-21 counter-screen | 360,000 tested, 6.9% active | purified FLuc, Km substrates, luminescence inhibition | P08659 | Potency, µM (series often up to 57.5 µM), hits mostly inhibitors; further: nearly all actives have a fitted effect of over 55% in size
Target sequence (P08659 whole entry, looked up): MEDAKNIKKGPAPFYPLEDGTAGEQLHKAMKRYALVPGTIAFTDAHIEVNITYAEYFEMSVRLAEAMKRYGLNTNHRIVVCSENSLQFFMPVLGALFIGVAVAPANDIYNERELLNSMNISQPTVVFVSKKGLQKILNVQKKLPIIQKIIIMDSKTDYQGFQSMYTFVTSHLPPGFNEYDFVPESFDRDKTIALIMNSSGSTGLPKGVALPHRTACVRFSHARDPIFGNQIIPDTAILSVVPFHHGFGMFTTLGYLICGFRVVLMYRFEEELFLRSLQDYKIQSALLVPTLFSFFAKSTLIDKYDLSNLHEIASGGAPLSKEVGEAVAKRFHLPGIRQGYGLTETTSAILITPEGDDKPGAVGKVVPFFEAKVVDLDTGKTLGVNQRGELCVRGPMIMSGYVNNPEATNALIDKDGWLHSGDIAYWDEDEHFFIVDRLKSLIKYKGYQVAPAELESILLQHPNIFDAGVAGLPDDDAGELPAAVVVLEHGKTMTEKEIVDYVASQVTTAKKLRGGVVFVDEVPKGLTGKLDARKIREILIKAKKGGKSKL
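Purified P. pyralis luciferase, 10 nM final, with Km-level 10 uM D-luciferin and 10 uM ATP in 50 mM Tris acetate pH 7.5, 10 mM Mg acetate, 0.01% Tween-20, 0.05% BSA; 6-point qHTS titration about 60 µM downward; luminescence read.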
Luc counter – blocks Kinase-Glo luciferase, a counter-screen artifact; Q27757; Kinase-Glo luciferase, ATP luminescence, 8 min; Potency, µM (highest dose often 38.3 µM), hits mostly inhibitors; 200,000 tested, 0.28% active; AID 1379; further: nearly all actives have a fitted effect of over 60% in size
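Recombinant Kinase-Glo luciferase, 10 uM ATP (linear range), luciferin; imidazole pH 7.2 / KCl / MgCl2 / Tween / BSA buffer; 8 min RT; luminescence.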
Of the large screens only hits and unclear results are named; the others gave an inactive call. The call rests on the fitted dose curve; in most records, active means well fitted curve in the direction sought with a large enough effect; inconclusive means small, poorly fitted or top-dose-only effect, or another doubt; inactive means no such curve, though single readings can be large; an effect the other way counts as inactive or inconclusive.

CCc1ccccc1N1CC(C(=O)Nc2cc(S(=O)(=O)N3CCCC3)ccc2Cl)CC1=O (configuration not stated)	none (no result: SMN2 splice enh, FLuc modulator, Luc counter)
COc1ccc(-c2cc(C(=O)N3CCCCC3)no2)cc1OC	ELG1 genotox inconclusive, NPC1 promoter act inconclusive, Rab9 promoter act inconclusive, FLuc modulator inconclusive
O=C(O)/C(=C\c1ccc(-c2ccccc2[N+](=O)[O-])o1)c1ccccc1	FLuc modulator 21.3µM (no result: SMN2 splice enh, Luc counter)
CN(C(=O)COC(=O)c1n[nH]c(=O)c2ccccc12)c1ccccc1	none (no result: SMN2 splice enh, Luc counter)
O=c1cnnc(N/N=C/c2cccs2)[nH]1	none (no result: SMN2 splice enh, Luc counter)
CCc1ccc(-c2nc(CS(=O)CC(=O)NCc3ccc4c(c3)OCO4)c(C)o2)cc1 (configuration not stated)	FLuc modulator inconclusive (no result: SMN2 splice enh, Luc counter)
Cc1ccc2c(=O)c(C(=O)c3ccc(F)cc3)cn(CC(=O)NCc3ccccc3)c2n1	none (no result: ELG1 genotox, SMN2 splice enh, NPC1 promoter act, Rab9 promoter act, Luc counter)
Cc1cccc(Nc2cc(C)c3c(O)cccc3n2)c1C	FLuc modulator 17µM
CSCCC(NC(=O)c1ccc([N+](=O)[O-])cc1Cl)C(=O)OC1CCCCC1=O (configuration not stated)	none (no result: SMN2 splice enh, Luc counter)
O=C(N/N=C/c1ccc(C(F)(F)F)cc1)c1ccc(O)cc1	FLuc modulator 10.7µM
CC(C)c1ccc(C2CC(=O)c3cnc(NC(=O)c4ccco4)nc3C2)cc1 (configuration not stated)	FLuc modulator inconclusive (no result: SMN2 splice enh, Luc counter)
COc1ccc(C(=O)Nc2ccccc2C(=O)Nc2cccc(C)n2)cc1	NPC1 promoter act inconclusive, FLuc modulator 5.4µM (no result: SMN2 splice enh, Luc counter)
CCN(CC)S(=O)(=O)c1ccc(C(=O)Nc2ccc(OCC(=O)N3CCOCC3)cc2)cc1	FLuc modulator inconclusive
CN(C)c1nc(NCc2ccccc2)nc(N/N=C/c2ccccc2F)n1	none
CCCCN1C(=S)NC[C@@H]1Cc1ccc(O)cc1	none (no result: SMN2 splice enh, Luc counter)
Cc1sc(=NC(=O)c2ccco2)n(C)c1-c1ccccc1	ELG1 genotox inconclusive, SMN2 splice enh 2.2µM, NPC1 promoter act 0.89µM, Rab9 promoter act 1.3µM, FLuc modulator 0.95µM
CC1CCCN(c2ncnc3c2cnn3-c2ccc(Cl)cc2)C1 (configuration not stated)	FLuc modulator 0.0953µM (no result: SMN2 splice enh, Luc counter)
O=C(Nc1nnc(SCC(=O)N2CCOCC2)s1)c1ccccc1Cl	NPC1 promoter act inconclusive, Rab9 promoter act inconclusive, FLuc modulator 8.5µM
COc1cccc(-c2csc3ncnc(Sc4nnnn4C)c23)c1	none (no result: SMN2 splice enh, NPC1 promoter act, Rab9 promoter act, FLuc modulator, Luc counter)
N/C(=N\OC(=O)CCC1CCCCC1)c1cccnc1	FLuc modulator 19µM
COc1cccc(C2c3c(oc4ccc(C)cc4c3=O)C(=O)N2CCCN2CCOCC2)c1OC (configuration not stated)	none (no result: ELG1 genotox, SMN2 splice enh, NPC1 promoter act, Rab9 promoter act, Luc counter)
COc1ccc(NC(=O)Nc2cc(-c3cn4cccnc4n3)ccc2OC)cc1	FLuc modulator inconclusive (no result: ELG1 genotox, NPC1 promoter act, Rab9 promoter act, Luc counter)
Cc1ccc(NC(=O)CCC(=O)c2cccs2)cc1F	Rab9 promoter act inconclusive, FLuc modulator 8.5µM (no result: SMN2 splice enh, Luc counter)
Cc1cc(=O)[nH]c(N/N=C/c2sccc2C)n1	SMN2 splice enh inconclusive, FLuc modulator inconclusive, Luc counter 11µM
Cc1ccc(NC(=O)CCNS(=O)(=O)c2cccs2)cc1F	none (no result: Luc counter)
Cc1cc(C(=O)N/N=C\c2cc(C(C)(C)C)ccc2O)n[nH]1	ELG1 genotox inconclusive, FLuc modulator 24µM (no result: SMN2 splice enh, Luc counter)
CCN(CC(=O)Nc1c(F)cccc1F)C(=O)/C=C/c1ccc(OCC#N)c(OC)c1	none (no result: SMN2 splice enh, Luc counter)
Cc1ccc(-c2csc(N/N=C/c3ccco3)n2)cc1	NPC1 promoter act inconclusive, Rab9 promoter act inconclusive, FLuc modulator 9.53µM
COC(=O)C1CCCCN1C(=O)c1ccc2oc(Cc3ccccc3)nc2c1 (configuration not stated)	ELG1 genotox inconclusive, NPC1 promoter act 3.5µM, Rab9 promoter act inconclusive, FLuc modulator 15µM (no result: SMN2 splice enh, Luc counter)
CCOc1ccc(C(=S)NC2CCCCC2)cc1	NPC1 promoter act 3.16µM, Rab9 promoter act inconclusive, FLuc modulator 12µM
COc1ccc(CCC(=O)Nc2nnc(C(F)(F)F)s2)cc1	none (no result: SMN2 splice enh, Luc counter)

Bioassay records (PubChem)
